Shown are actives, neighbours in structure and some others; about 0.93% of the full set was active somewhere.
HIV TAR-Tat – HIV-1 TAR-Tat binding disruption; HIV-1 TAR RNA, Tat peptide displacement FRET; active compounds read high; z-score (concentration not given with the values); 0.6% of 100,000 active; AID 1259389; active = z-score of 3 or more in at least 2 runs
CDC25B CDK2 inh – human CDC25B-CDK2/CyclinA binding inhibition. 0.72% of 94,000 active. AID 1259370. z-score (concentration not given with the values). HTRF CDC25B-CDK2/CyclinA binding, anti-His/anti-Flag; active compounds read high; in the data active = z-score above about 3.2
Of the large screens only hits and unclear results are named; the others gave an inactive call; ! = a repeat was not active.

CCN(CC)c1nc(Cl)nc(Sc2nc3ccccc3[nH]2)n1	none (no result: HIV TAR-Tat)
Cc1cc2c3c(c1)C1C=CCC1C(C(=O)O)N3CC1CC=CC21 (configuration not stated)	none (no result: HIV TAR-Tat)
COc1ccc(NC(=O)CSc2ccsc2[N+](=O)[O-])cc1Cl	HIV TAR-Tat 10
Cc1cc(C(=O)C(=O)Nc2nncs2)c(C)n1-c1ccccc1	none
CC(C)(C)c1ccc(NC(=O)c2ccc(N3C(=O)CSCC3=O)cc2)cc1	none (no result: HIV TAR-Tat)
Cc1csc(N2N=C(c3ccccc3)CC2c2cccs2)n1 (configuration not stated)	none
CCn1c[n+](CC(O)COc2ccccc2)c2ccccc21 (configuration not stated)	none
O=C(Nc1ccc2snnc2c1)N1CCN(c2ccccc2)CC1	none
COc1ccc(Nc2ncccc2N)cc1	CDC25B CDK2 inh 12.5
CCOc1cc(CNc2ccc(O)cc2)cc(Br)c1OCc1cccs1	none
O=C(NCc1cccc(Cl)c1)c1sc(=S)n2c1[nH]c(=O)c1ccccc12	none (no result: CDC25B CDK2 inh)
CC(C)NC(=O)c1sc(=S)n2c1[nH]c(=O)c1ccc(C(=O)NC(C)c3ccccc3)cc12 (configuration not stated)	none (no result: CDC25B CDK2 inh)
COC(=O)c1cccc2c1NC(c1ccc(Br)cc1)C1CC=CC21 (configuration not stated)	none
Cc1ccc(S(=O)(=O)Nc2cc3c(cc2C)n(C)c(=O)n3C)cc1C	none
CCc1nnc(NC(=O)C(=O)c2cc(C)n(-c3ccc(F)cc3)c2C)s1	none
COc1ccc(COC(=O)C2=C(C)NC3=C(C(=O)CCC3)C2c2ccc(F)c(F)c2)cc1 (configuration not stated)	none (no result: CDC25B CDK2 inh)
COc1cc(OC)cc(C(=O)Nc2nc3c(s2)Cc2cc(OC)ccc2-3)c1	none
CC(=O)c1ccc(NC(=S)NC(NC(=O)c2cccc(Cl)c2)C(Cl)(Cl)Cl)cc1 (configuration not stated)	CDC25B CDK2 inh 3.2 (no result: HIV TAR-Tat)
Cn1c(=O)n(CCOc2ccc(Cl)cc2)c2ccccc21	none
CCCNC(=S)Nc1ccc2nc3c4ccccc4c4ccccc4c3nc2c1	CDC25B CDK2 inh 11.3 (no result: HIV TAR-Tat)
Oc1c(CN2CCN(Cc3ccc4cccnc4c3O)CC2)ccc2cccnc12	HIV TAR-Tat 9.37
CC1CN(C(=O)CCC(=O)N2CCOCC2)c2cc(Cl)ccc2O1 (configuration not stated)	none
O=C1c2ccccc2-c2onc3c(N4CCOCC4)cc(NCCO)c1c23	none
COC(=O)c1ccc(C2=NN(C(C)=O)C(c3cc(-c4ccccc4)nc4ccccc34)O2)cc1 (configuration not stated)	none (no result: CDC25B CDK2 inh)
COc1ccc(C2C(C#N)=C(N)Oc3n[nH]c(C)c32)cc1CSc1ccccn1 (configuration not stated)	none
CN1C2=C(C(=O)CC(C)(C)C2)C(c2cccs2)C2=C1CC(C)(C)CC2=O	CDC25B CDK2 inh 16 (no result: HIV TAR-Tat)
Cc1ccc(C(=O)Nc2ccc(S(=O)(=O)Nc3onc(C)c3C)cc2)o1	none (no result: HIV TAR-Tat)
O=C(O)c1ccc2nc(-c3ccccc3)c(-c3ccccc3)nc2c1	none
CC(C)Cc1nnc2sc(NC(=O)c3ccco3)nn12	HIV TAR-Tat 11
Cc1ccc(S(=O)(=O)NC(=O)NCc2ccco2)cc1	none (no result: HIV TAR-Tat)
O=C(O)CNc1cc(N2CCCC2)c2noc3c2c1C(=O)c1ccccc1-3	CDC25B CDK2 inh 5.5
CCCNC(=S)Nc1ccc(Cl)cc1	none (no result: HIV TAR-Tat)
CC1Cc2cc(S(=O)(=O)NCCN3CCCC3)ccc2N1C(=O)C1CC1 (configuration not stated)	none (no result: CDC25B CDK2 inh)
Clc1ccc(-c2nnc(-c3ccccc3)o2)cc1	none
COc1nc2ccc(C)cc2cc1-c1noc(-c2cccnc2)n1	HIV TAR-Tat 3.6
CC12CN3CC(c4ccccc4)(CN(C1)C3c1ccccc1O)C2=O (configuration not stated)	none
CCOc1cc(/C=C2\SC(=Nc3cccc(Cl)c3C)NC2=O)ccc1O	none (no result: HIV TAR-Tat)
COc1ccc(N2CSC3=C(C#N)C(c4ccc(Br)cc4)CC(=O)N3C2)c(OC)c1 (configuration not stated)	none
Cc1cc2n(n1)CCCN2C(=O)CCC(=O)NCCCOC(C)C	HIV TAR-Tat 4.3 (no result: CDC25B CDK2 inh)
CCS(=O)(=O)N1CCCC1c1cc(C)no1 (configuration not stated)	none (no result: CDC25B CDK2 inh)
Cc1nc(C)c(CCNS(=O)(=O)c2ccccc2)s1	none (no result: CDC25B CDK2 inh)
CCCc1nn2c(=O)cc(COc3cc(C)ccc3C)nc2s1	none
Cc1ccc(OCc2cc(=O)n3nc(C)sc3n2)c(C)c1	none
C=C(C)/C=C1/C=CC(=O)C(C)=C1	HIV TAR-Tat 4.5 (no result: CDC25B CDK2 inh)
CC1CCN(C(=O)CCc2nc3sc4c(c3c(=O)[nH]2)CCCC4)CC1	none (no result: CDC25B CDK2 inh)
Fc1ccccc1Nc1nc(-c2ccccc2)no1	none (no result: CDC25B CDK2 inh)
CN(C)c1ccc(CNc2n[nH]c(-c3ccco3)n2)cc1	CDC25B CDK2 inh 15
CC1CCC(NC(=O)c2cc3c(s2)-c2ccccc2OC3)CC1 (configuration not stated)	none
O=C(CCc1nc2sc3c(c2c(=O)[nH]1)CCCCC3)N1CCC(Cc2ccccc2)CC1	HIV TAR-Tat 4.3 (no result: CDC25B CDK2 inh)

Bioassay records from PubChem BioAssay.
